# System: HepG2
# Assay: GSK_TCMDC: Percent inhibition of human HepG2 cell line. Test compounds present at 10uM.
# Type: functional
row,SMILES,Inhibition
1,Clc1ccccc1/C=C/c1cncnc1Nc1ccc2[nH]c(Cc3ccccc3)nc2c1,4%
2,COc1ccc2c(c1)CC(C)(C)NC2CCCCCCCCC1NC(C)(C)Cc2cc(OC)ccc21.O=C(O)C(=O)O (stereo not given),42%
3,O=C(Nc1ccc2c(c1)CCC2)c1ccc(CN2CCCN(Cc3cccc(O)c3)CC2)cc1.O=C(O)C(F)(F)F,45%
4,CC(C)(CNCc1ccc(C(F)(F)F)cc1)c1nc(-c2ccc(Cl)c(O)c2)c(-c2ccncc2)[nH]1.Cl,42%
5,CCOc1cccc(C(=O)Nc2cccc(CN3CCCN(Cc4ccc(O)cc4)CC3)c2)c1.O=C(O)C(F)(F)F,23%
6,COc1ccc2cc(CNCCCCCCNCc3ccc4cc(OC)ccc4c3)ccc2c1.CS(=O)(=O)O,100%
7,O=C(/C=C/c1cccc(Br)c1)NCCCCCN1CCC(c2c[nH]c3ccccc23)CC1,38%
8,COc1cc2c(cc1OCCN1CCC(N3CCCCC3)CC1)N(C(=O)/C=C/c1ccccc1OC(F)(F)F)CC2.Cl,64%
9,CN(C)CCCNCc1ccc(-c2ccc(CNCCc3ccccc3)cc2)cc1.O=C(O)C(F)(F)F,61%
10,N#Cc1cccc(CNC(=O)c2cccc(Nc3ccnc4ccc(F)cc34)c2)c1.O=C(O)C(F)(F)F,0%
11,Cc1ccc(Cc2c[nH]c(NCCSCc3ccc(CN(C)C)s3)nc2=O)cn1,3%
12,CCc1c(C)nc(-n2nc(C)cc2NC(=O)CC(c2ccccc2)c2ccccc2)[nH]c1=O,41%
13,CCCCOP(=O)(COc1ccc(CCN(CC(O)COc2cccc3[nH]c4ccccc4c23)CC(O)COc2cccc3[nH]c4ccccc4c23)cc1)C1CCCCC1 (stereo not given),7%
14,CCCCCCN(CCCCCC)CC(O)c1c(OC)ccc2ccccc12.Cl (stereo not given),18%
15,O=C(Nc1ccc(Cl)cc1)c1ccc(CN2CCCN(Cc3cccc(Cl)c3)CC2)cc1.O=C(O)C(F)(F)F,53%
16,CO/C(=C\C=C\c1cc2cc(Cl)c(Cl)cc2[nH]1)C(=O)NCC(C)(C)CN(C)C,35%
17,Fc1ccc2[nH]c(-c3cccc(-c4ccc(CNCCc5ccncc5)cc4)c3)nc2c1.O=C(O)C(F)(F)F,44%
18,Cc1nc(-c2ccc(-c3ccc(NC(=O)c4coc5ccc(N6CC(C)NC(C)C6)cc45)cc3)c(C)c2)no1.Cl (stereo not given),1%
19,COc1cccc(NC(=O)Nc2ccc(C)c(-c3ccc(C(=O)Nc4ccncc4)cc3)c2)c1,45%
20,CCn1c(-c2nonc2N)nc2c(-c3cccc(NC(=O)Nc4ccc(Cl)cc4)c3)ncc(OCCCN)c21.O=C(O)C(F)(F)F,26%

row,SMILES,Inhibition
1,NC1CCCN(Cc2cccc(-c3ccc(-c4nc5ccccc5[nH]4)cc3)c2)C1.O=C(O)C(F)(F)F (stereo not given),25%
2,O=C(/C=C/c1ccc(C(F)(F)F)cc1)NCCCCCN1CCCN(C(=O)Nc2ccc(Cl)c(Cl)c2)CC1,89%
3,COc1ccc(-c2cccc(NC(=O)c3cccc(Cl)c3)c2)cc1CN1CCCN(C)CC1.O=C(O)C(F)(F)F,20%
4,CN1CCN(c2ccc3nccc(CCN4CCC(NCc5ccc6c(n5)NC(=O)CO6)CC4)c3n2)CC1.Cl,9%
5,NC1CCN(c2nc(NCCc3ccc(O)cc3)nc(NCc3ccccc3-c3ccccc3)n2)CC1.O=C(O)C(F)(F)F,14%
6,O=C(Nc1ccc(Cl)cc1)c1ccc(CN2CCCN(Cc3cccc(F)c3)CC2)cc1.O=C(O)C(F)(F)F,59%
7,O=c1ccc(-c2nc3cc(Cl)c(Cl)cc3n2Cc2ccc(Cl)cc2Cl)c[nH]1,0%
8,O=C(COc1cnc2ccccc2n1)Nc1ccccc1Sc1ccc(Cl)cc1,6%
9,CCC1CCCCN1S(=O)(=O)c1ccc(OC)c(N2CCN(C(=O)C(Cl)(Cl)Cl)CC2)c1 (stereo not given),9%
10,COc1cc(OC)c2c(C)cc(NCCCN3CCOCC3)nc2c1,6%
11,O=C(Nc1ccccc1)Nc1cccc(-c2cccc(-c3nc4cc(F)ccc4[nH]3)c2)c1,38%
12,Cc1noc(C)c1-c1cccc(CNCc2ccc(-c3cccc(-c4nc5cc(F)ccc5[nH]4)c3)cc2)c1.O=C(O)C(F)(F)F,37%
13,O=C(NCCCN1CCCC1=O)c1cnc(N2CCC(Oc3ccccc3)CC2)c(Cl)c1,7%
14,CCOc1cc(C)ccc1C1CCN(CCCCNC(=O)c2ccc(-c3ccc(C(F)(F)F)cn3)cc2)CC1.Cl,55%
15,CC(C)(C)c1ccc(O)c(CNC2CCCCC2)c1.Cl,5%
16,Cl.O=C(C=Cc1ccc(F)cc1)NC1CCC(CCN2CCc3ccc(-c4cnccn4)cc3CC2)CC1 (stereo not given),32%
17,CC(C)CCN1CCC(Oc2ccc(NC(=O)c3cccs3)cc2Cl)CC1.O=C(O)C(F)(F)F,31%
18,COc1cc(C(=O)NCCCN2CCN(c3cccc(Cl)c3)CC2)ccc1-c1nc2cc(Cl)c(F)cc2[nH]1,15%
19,O=C(NCCc1ccc(O)cc1)n1c2ccccc2c2ccccc21,3%
20,Cc1c(Cl)ccc2c(C(=O)Nc3ccncc3)cc(-c3cccnc3)nc12,16%
